# Laboratory results published in PubChem BioAssay.
# Several values for one entry are separate records, joined by “and”; a condition that tells them apart may be missing. Identical values can stand only once.
# Target: Concanavalin-A (Canavalia ensiformis) (UniProt P02866)
# Assay: compounds binding concanavalin A lectin – biochemical, small-molecule microarray, Alexa647 label, 635 nm, artefact control for SMM control protein annotation, primary screen (AID 1127);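 further: z combines 667 nm emission intensity with signal-to-noise across three replicate slides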
# Conditions: ConA-A647 binding fluorescence, higher = more signal
# Sequence of Concanavalin-A (Canavalia ensiformis) (P02866 whole entry, looked up): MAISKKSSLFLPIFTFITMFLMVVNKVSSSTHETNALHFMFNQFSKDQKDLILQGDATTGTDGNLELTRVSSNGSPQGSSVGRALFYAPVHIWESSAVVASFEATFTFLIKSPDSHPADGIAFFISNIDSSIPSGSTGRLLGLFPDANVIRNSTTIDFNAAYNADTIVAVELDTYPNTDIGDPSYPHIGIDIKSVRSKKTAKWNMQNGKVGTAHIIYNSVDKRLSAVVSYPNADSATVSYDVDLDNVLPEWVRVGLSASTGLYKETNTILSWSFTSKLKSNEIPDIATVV
row,Compound,composite z-score
1,C=C[C@@H](C)[C@H](O)c1ccc(O)c2ccccc12,-0.418 and -1.3
2,CCOC(=O)C[C@H]1[C@H](OC(=O)c2ccccc2-c2ccccc2)[C@@H](NC(=O)Cc2ccc(OC)cc2)c2cc(OCCCO)ccc2N1C(=O)c1ccc2ccccc2n1,0.0022 and 0.662
3,COCn1c2ccccc2c2nnc(C(C)=O)nc21,0.133 and -0.0846
4,C[C@@H](ON=C1[C@H]2CCn3c(=O)n(-c4ccccc4)c(=O)n3[C@H]2[C@H](O)[C@@H]2O[C@H]12)c1cn([C@H](CO)Cc2ccccc2)nn1,0.349
5,COC(=O)C1=C(C)N(Cc2ccccc2)[C@]23O[C@](C(=O)OC)(C(=O)N2[C@@H]1c1ccccc1)[C@H]1C(=O)N(C)C(=O)[C@H]13,1.08 and -0.174
6,C[C@@H]1CC[C@H]2C(=O)N3[C@@H](CC[C@@H](C)[C@@H]3c3ccc(-c4ccco4)cc3)C(=O)N2[C@H]1c1ccc(-c2ccco2)cc1,1.11 and 1.16
7,CCOC(=O)NN=C1C[C@@H](O)[C@@H](O)[C@@H]2[C@@H]3C(=O)N(Cc4ccc5c(c4)OCO5)C(=O)[C@@H]3CC[C@@H]12,0.837
8,C=CCN(C(=O)C(c1cccs1)N(C(=O)/C=C\C(=O)O)c1ccc(CCO)cc1)c1ccc(OC)cc1 (configuration not stated),-1.33 and -2.24
9,CC(CO)N1C(=O)[C@@H]2C3C(=O)OCCC=C[C@H]3OC23C=CCN(c2ccc(Cl)cc2)C(=O)[C@@H]13 (some centres not stated),-0.935 and 0.094
10,C#CCN1C(/C=C/c2ccccc2)C(=O)OC[C@H]1c1ccccc1 (some centres not stated),-0.243 and 0.199
11,C[C@@H]1CN2[C@@H](CC[C@@H](C)[C@@H]2c2ccc(Br)cc2)C(=O)O1,-0.0782 and -0.252
12,C=CCN(C(=O)C(c1cccs1)N(CCOCCO)C(=O)/C=C\C(=O)O)c1ccc(OC)cc1 (configuration not stated),-0.337 and -2.28
